Laboratory results from the supplement of paper PMC11732987, “Enantioselective OTUD7B fragment discovery through chemoproteomics screening and high-throughput optimisation” (Communications Chemistry, 2025).

Experiments:
Assay in all cases: log2 ratio of Biotin-Ahx-Ub-VS probe labelling (fragment/DMSO); higher = less target engagement (more negative = stronger competition), active = hit call of the paper (q ≤ 0.05, log2 ratio ≤ -1)
Details in all cases: compound concentration: 200 uM; treatment time: 3 h
USP16 = USP16 (UniProt Q9Y5T5)
Procedure, shortened: (§1)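 Labelled DUBs from HEK293T lysate were NeutrAvidin-enriched, digested with LysC and trypsin, and run by diaPASEF LC-MS/MS. Before that, each 495 µg sample in Tris/CHAPS/IGEPAL buffer with protease inhibitors was treated in triplicate with fragment at 200 µM or vehicle for 3 h, then with Biotin-Ahx-Ub-VS at 0.5 µM final for 1 h. Values are average log2 ratios of fragment over vehicle by unpaired t-test, based on global-median-normalised Spectronaut label-free quantities from proteins with ≥2 unique peptides.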

USP19 = molecular target: T1, USP19 (UniProt O94966)
T1 sequence (whole entry): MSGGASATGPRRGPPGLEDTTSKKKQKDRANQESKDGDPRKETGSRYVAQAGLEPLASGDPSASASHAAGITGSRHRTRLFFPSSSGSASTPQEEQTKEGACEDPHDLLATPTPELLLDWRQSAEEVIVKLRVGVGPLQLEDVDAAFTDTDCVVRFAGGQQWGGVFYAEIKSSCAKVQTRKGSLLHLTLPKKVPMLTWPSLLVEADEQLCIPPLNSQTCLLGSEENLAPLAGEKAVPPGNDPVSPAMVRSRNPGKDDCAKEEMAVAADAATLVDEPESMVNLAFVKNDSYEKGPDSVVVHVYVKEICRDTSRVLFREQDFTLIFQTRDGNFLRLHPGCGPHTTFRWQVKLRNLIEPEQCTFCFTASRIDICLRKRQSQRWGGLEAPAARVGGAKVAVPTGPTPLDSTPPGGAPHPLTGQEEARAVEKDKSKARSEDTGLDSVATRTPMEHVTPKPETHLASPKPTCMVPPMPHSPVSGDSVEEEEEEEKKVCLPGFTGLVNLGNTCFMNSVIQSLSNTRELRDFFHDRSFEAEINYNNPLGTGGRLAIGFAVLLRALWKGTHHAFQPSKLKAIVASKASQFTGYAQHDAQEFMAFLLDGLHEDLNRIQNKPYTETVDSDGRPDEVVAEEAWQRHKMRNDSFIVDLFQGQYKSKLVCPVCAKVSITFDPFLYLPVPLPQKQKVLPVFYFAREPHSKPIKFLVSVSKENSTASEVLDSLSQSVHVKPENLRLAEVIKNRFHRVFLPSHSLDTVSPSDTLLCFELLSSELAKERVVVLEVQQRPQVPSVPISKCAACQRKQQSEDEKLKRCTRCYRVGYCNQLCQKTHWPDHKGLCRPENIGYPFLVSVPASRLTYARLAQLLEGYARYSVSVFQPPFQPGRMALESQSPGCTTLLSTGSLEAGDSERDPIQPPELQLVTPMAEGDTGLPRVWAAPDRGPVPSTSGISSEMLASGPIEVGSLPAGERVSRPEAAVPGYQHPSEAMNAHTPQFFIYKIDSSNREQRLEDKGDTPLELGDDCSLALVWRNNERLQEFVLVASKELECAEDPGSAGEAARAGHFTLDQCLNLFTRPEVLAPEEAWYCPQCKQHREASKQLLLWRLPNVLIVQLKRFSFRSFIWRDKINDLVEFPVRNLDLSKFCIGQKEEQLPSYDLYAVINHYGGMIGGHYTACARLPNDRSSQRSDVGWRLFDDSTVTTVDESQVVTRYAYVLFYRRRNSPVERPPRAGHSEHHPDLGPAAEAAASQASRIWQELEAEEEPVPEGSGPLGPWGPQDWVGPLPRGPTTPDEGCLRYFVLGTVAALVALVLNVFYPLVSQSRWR
Procedure, shortened: as §1

USP24 = USP24 (UniProt Q9UPU5)
Procedure, shortened: as §1

USP25 = molecular target: T2, USP25 (UniProt Q9UHP3)
T2 sequence (whole entry): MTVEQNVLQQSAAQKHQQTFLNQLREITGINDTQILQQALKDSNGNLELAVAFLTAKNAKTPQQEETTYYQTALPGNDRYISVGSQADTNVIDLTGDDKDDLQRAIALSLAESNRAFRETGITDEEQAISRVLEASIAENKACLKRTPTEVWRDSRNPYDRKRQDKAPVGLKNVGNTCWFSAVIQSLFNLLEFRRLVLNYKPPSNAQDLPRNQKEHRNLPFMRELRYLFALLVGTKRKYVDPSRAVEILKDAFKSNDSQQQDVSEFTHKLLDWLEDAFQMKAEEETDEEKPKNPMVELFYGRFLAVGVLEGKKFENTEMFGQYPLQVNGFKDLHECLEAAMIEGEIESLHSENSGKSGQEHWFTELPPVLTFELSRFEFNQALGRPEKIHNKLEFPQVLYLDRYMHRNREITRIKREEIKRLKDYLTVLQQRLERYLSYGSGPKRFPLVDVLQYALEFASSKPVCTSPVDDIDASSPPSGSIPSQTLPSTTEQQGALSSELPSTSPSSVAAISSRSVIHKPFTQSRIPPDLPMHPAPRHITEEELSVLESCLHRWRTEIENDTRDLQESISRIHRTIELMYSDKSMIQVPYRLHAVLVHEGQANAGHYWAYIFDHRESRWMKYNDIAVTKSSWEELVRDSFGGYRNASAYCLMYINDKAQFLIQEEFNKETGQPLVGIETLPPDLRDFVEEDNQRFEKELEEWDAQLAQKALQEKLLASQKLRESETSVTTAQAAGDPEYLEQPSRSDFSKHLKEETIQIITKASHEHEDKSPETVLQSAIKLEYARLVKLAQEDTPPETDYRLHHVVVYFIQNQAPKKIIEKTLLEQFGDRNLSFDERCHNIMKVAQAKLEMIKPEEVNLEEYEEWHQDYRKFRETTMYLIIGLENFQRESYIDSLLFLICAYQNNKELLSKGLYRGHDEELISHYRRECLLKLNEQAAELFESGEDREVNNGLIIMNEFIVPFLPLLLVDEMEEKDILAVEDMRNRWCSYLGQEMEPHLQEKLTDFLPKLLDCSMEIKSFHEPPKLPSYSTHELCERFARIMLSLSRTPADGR
Procedure, shortened: as §1

USP28 = molecular target: T3, USP28 (UniProt Q96RU2)
T3 sequence (whole entry): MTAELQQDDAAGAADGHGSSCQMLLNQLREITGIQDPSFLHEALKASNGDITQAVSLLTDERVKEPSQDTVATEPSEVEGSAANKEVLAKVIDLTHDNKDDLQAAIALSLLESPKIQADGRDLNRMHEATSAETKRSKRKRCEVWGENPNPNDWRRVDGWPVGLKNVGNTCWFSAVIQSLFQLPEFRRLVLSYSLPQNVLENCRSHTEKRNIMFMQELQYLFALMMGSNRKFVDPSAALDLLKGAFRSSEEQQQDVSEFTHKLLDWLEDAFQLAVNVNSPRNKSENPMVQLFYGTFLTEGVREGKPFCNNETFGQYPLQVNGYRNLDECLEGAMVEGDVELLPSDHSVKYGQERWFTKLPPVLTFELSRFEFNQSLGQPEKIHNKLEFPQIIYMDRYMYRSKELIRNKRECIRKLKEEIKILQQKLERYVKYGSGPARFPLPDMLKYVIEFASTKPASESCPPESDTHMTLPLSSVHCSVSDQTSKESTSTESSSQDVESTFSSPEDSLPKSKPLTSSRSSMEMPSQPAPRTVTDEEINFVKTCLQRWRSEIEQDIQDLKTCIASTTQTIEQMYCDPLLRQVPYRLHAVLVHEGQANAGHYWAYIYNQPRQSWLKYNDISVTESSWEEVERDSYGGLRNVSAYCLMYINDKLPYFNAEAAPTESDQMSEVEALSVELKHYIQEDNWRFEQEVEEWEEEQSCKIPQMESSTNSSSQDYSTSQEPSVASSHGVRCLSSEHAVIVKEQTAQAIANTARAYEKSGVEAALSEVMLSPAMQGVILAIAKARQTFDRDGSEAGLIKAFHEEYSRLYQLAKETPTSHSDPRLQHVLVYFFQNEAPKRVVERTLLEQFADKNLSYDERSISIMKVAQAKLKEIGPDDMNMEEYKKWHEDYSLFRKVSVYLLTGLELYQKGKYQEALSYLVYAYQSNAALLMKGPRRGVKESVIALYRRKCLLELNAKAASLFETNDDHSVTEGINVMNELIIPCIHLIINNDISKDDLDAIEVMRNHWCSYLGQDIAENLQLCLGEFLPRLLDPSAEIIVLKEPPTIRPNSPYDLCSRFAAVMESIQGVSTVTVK
Procedure, shortened: as §1

Measured: log2 ratio of Biotin-Ahx-Ub-VS probe labelling

Chain of USP24 (Q9UPU5 whole entry): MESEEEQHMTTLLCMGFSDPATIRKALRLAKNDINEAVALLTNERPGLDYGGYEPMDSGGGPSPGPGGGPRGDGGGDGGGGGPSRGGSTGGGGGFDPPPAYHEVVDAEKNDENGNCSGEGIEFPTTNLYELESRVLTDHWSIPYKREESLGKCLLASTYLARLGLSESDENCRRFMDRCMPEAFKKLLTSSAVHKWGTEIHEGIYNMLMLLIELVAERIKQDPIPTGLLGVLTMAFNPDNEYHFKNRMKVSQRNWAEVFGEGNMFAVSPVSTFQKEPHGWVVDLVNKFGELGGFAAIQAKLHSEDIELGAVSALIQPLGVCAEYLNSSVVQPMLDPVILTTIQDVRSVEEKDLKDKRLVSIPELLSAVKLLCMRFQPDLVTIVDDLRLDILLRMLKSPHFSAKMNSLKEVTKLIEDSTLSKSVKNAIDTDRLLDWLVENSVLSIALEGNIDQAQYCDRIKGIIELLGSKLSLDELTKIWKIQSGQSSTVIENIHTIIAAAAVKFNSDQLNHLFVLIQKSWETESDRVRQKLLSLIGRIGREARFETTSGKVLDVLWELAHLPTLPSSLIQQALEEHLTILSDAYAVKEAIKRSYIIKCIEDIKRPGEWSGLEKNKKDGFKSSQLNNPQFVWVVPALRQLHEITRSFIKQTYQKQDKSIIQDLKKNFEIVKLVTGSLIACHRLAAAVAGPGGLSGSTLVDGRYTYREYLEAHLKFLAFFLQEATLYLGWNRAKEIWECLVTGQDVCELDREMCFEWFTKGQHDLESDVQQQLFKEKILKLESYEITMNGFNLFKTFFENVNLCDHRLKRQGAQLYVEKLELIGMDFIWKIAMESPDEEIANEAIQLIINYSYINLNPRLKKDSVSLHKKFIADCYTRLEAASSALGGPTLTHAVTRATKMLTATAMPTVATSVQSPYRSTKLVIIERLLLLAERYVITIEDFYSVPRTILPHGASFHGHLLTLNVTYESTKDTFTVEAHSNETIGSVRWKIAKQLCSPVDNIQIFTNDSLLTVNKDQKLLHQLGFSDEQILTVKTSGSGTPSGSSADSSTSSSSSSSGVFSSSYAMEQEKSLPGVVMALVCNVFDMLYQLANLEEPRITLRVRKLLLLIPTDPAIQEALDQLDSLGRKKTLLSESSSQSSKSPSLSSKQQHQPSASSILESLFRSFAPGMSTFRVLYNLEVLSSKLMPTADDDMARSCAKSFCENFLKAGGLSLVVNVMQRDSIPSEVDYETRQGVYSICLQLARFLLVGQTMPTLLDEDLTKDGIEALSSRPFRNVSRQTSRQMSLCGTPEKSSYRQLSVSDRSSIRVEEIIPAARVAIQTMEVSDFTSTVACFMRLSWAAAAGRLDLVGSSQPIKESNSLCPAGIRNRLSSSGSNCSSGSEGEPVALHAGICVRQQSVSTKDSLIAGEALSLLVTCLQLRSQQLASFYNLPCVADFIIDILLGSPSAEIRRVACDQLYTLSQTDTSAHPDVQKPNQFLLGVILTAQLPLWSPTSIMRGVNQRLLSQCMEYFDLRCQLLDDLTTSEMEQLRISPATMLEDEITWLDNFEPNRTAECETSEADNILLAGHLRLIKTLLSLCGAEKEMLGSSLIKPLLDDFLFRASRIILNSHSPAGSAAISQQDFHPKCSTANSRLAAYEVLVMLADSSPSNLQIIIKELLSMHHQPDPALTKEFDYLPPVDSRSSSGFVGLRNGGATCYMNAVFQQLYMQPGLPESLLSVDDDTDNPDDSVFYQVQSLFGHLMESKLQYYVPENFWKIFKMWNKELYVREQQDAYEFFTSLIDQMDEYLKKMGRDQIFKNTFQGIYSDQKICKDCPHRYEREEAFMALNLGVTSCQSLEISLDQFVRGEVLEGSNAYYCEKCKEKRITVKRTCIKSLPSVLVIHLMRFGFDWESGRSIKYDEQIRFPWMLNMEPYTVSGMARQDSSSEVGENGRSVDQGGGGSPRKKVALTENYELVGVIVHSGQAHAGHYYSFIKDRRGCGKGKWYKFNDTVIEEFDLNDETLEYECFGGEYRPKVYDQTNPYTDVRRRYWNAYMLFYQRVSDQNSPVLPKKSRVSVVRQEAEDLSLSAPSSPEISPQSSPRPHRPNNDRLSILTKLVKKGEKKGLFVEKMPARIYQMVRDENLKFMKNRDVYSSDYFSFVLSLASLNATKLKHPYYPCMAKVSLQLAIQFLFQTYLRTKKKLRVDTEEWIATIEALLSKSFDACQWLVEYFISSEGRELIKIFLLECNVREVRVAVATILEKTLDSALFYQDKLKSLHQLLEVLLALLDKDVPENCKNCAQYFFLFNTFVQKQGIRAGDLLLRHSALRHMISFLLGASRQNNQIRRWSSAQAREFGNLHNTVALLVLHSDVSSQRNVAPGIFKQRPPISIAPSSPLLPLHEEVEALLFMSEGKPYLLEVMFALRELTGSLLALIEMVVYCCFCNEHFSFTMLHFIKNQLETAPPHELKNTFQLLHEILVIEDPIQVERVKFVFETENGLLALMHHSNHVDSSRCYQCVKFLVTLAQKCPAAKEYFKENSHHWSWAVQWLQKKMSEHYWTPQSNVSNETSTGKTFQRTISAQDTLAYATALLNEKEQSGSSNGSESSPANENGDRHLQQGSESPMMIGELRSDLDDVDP
Chain of USP16 (Q9Y5T5 whole entry, looked up, the tested form may be a part): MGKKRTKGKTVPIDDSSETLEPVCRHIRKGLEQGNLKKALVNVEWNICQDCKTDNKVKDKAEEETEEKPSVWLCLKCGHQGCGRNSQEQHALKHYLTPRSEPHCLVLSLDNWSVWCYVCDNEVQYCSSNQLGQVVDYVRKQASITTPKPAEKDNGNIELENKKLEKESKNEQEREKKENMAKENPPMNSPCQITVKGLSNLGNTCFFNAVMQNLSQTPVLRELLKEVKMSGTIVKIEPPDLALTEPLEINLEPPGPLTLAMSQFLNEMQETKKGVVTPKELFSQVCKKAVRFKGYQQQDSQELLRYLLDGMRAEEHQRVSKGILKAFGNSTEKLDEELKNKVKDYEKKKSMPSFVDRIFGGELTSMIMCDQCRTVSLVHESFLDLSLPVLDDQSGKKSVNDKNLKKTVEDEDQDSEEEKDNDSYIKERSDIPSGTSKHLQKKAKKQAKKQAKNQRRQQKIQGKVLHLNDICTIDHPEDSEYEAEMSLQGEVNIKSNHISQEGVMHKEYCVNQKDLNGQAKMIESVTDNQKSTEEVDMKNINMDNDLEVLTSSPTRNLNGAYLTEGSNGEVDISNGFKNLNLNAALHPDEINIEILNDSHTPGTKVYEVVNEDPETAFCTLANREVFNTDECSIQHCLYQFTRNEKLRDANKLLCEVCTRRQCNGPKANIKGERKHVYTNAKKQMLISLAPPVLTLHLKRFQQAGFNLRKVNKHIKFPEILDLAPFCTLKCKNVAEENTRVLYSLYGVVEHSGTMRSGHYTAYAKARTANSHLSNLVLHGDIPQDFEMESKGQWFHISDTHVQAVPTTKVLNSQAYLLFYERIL

Cl.O=C(CCl)N1CC(c2ccc(Br)cn2)C1
inactive: USP16 -0.253 | USP19 -0.658 | USP24 -0.76 | USP25 -0.491 | USP28 -0.738
